Screens as filed in PubChem.
CYP2C19 inh: blocks human cytochrome P450 2C19. P33261. hit rate 21% among 96,000. AID 778. CYP2C19 Supersomes, luciferin-H EGE luminescence, 30 min. inhibition, % at 5 µM;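 active means CYP2C19 inhibition above a set limit at 5 µM in the primary screen, cut at about 50% in these data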
Target sequence (P33261 whole entry, looked up): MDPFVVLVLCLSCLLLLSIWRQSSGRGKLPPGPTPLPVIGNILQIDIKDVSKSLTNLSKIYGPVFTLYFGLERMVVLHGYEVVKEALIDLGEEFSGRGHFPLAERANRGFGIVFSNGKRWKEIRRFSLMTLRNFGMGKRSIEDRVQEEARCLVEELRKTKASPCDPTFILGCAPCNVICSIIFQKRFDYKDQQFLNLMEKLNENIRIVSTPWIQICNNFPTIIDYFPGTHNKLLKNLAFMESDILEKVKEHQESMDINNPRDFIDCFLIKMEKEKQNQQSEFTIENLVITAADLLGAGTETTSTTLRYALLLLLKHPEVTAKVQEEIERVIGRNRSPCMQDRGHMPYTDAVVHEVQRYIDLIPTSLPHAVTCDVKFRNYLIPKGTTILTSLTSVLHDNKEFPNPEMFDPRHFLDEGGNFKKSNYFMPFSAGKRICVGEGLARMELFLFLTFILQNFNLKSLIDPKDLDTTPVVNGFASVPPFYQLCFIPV
CYP2C9 act: activators of human CYP2C9; activation factor at 5 µM; recombinant CYP2C9, luciferin-H conversion, luminescence; hits give high values; factor 1 = untreated enzyme, 0 = blocked; P11712; hit rate 1.4% among 96,000;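 active means activation factor of 2 or more for CYP2C9 at a 5 µM dose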
CYP2C9 inh: inhibitors of human CYP2C9 | P11712 | CYP2C9 Supersomes, luciferin-H conversion, luminescence | inhibition, % at 5 µM | hit rate 20% among 96,000 | AID 777;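 active means blocking of liver enzyme CYP2C9 beyond about 50% at 5 µM, limit read from the data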
CYP2C19 activ: activators of human cytochrome P450 2C19; recombinant CYP2C19, luciferin-H EGE luminescence; hits give high values; 0 = fully inhibited enzyme, 1 = untreated enzyme; activation factor at 5 µM; 96,000 tested, under 10 active;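 active means activation factor of at least 2 at 5 µM in the primary screen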
Of the large screens only hits and unclear results are named; the others gave an inactive call. An excerpt weighted towards active compounds, which were near 31% of everything screened.

CS(=O)(=O)N(Cc1ccc(C(=O)Nc2ccccc2Sc2ccccc2)cc1)c1ccccc1	none
Cn1c(C(=O)NCC2CCCO2)cc2c(=O)n(C)c3ccccc3c21 (configuration not stated)	none
Cc1nnc(C)n1/N=C/c1cc(Br)ccc1O	none
CCCn1c(SCC(=O)Nc2cc(Cl)ccc2OC)n[nH]c1=O	CYP2C19 inh 90
COc1ccc(OC)c(NC(=O)C2CC(=O)N(c3ccc(Br)cc3)C2)c1 (configuration not stated)	CYP2C19 inh 86, CYP2C9 inh 84
N#Cc1ccccc1Sc1ccccc1C(=O)N1CCOCC1	none
O=C(COC(=O)CCC(=O)c1ccc(Cl)cc1)NCC1CCCO1 (configuration not stated)	CYP2C19 inh 59
Cc1nnc2n(Cc3ccccc3)c(=O)c3c4c(sc3n12)COC(C)(C)C4	none
Cc1csc(NC(=O)CSc2ncnc3c2cnn3-c2ccccc2Cl)n1	CYP2C19 inh 90, CYP2C9 inh 90
Cc1cc(NC(=O)c2cc3nc4c(c(C(F)(F)F)n3n2)CCc2ccccc2-4)no1	none
CCOC(=O)c1cc(-c2nnc(-c3ccc(Oc4ccccc4)cc3)o2)c(C)nc1C	CYP2C9 inh 63
Cc1cccc(N2CCN(C(=O)COc3cc(=O)n(C)c4ccccc34)CC2)c1C	CYP2C19 inh 51
Cc1nc(-c2ccccc2)sc1-c1nc(-c2ccncc2)ncc1S(=O)(=O)c1ccccc1	CYP2C19 inh 93, CYP2C9 inh 96
CCOc1ccc(CCNC(=O)C2CCN(c3nnc(-n4cccc4)s3)CC2)cc1	none
O=C(CSc1cccc(C(F)(F)F)c1)Nc1ccc(Cl)cc1Cl	CYP2C19 inh 96
Cn1cnnc1Sc1cc(N2CCN(S(=O)(=O)c3ccc(Cl)c(Cl)c3)CC2)ccc1[N+](=O)[O-]	CYP2C19 inh 99.7, CYP2C9 inh 88.8
Cc1ccc(NC(=O)c2cc(C)nn2-c2ccccc2)cc1	CYP2C19 inh 59.7
Cc1ccccc1-c1nc(CS(=O)(=O)CC(=O)N(C)C2CCCCC2)c(C)o1	CYP2C19 inh 86.5
O=C(C1CC1)N1CCc2cc(Br)cc(S(=O)(=O)N3CCN(c4ccccn4)CC3)c21	CYP2C19 inh 72.4, CYP2C9 inh 94.8
Cc1ccc2cc3cc(C(=O)N4CCN(C(=O)c5ccco5)CC4)sc3nc2c1	CYP2C19 inh 63.6
CCCC(=O)NC(C)c1nc2ccccc2[nH]1 (configuration not stated)	none
Cc1ccc(C)c(N2CCN(C(=O)COc3cc(=O)n(C)c4ccccc34)CC2)c1	none
O=C(NC(Nc1cc(C(F)(F)F)ccc1Cl)C(=O)c1ccccc1)c1ccccc1 (configuration not stated)	none
CCOC(=O)CSc1nc(N)c(C#N)c(-c2cccs2)c1C#N	none
CC1C(c2ccccc2)C(C#N)(C#N)C2(C#N)C(=O)NC1(N)C2C (configuration not stated)	CYP2C19 inh 98
COCCN1CN=C(Nc2nc3ccccc3s2)NC1	none
O=C(COc1ccc(S(=O)(=O)N2CCCC2)cc1Cl)NCc1ccco1	CYP2C9 inh 85.4
CCOc1ccc(N(CC(=O)NC2CCCC2)S(=O)(=O)c2c(C)[nH]c(=O)[nH]c2=O)cc1	none
CCOP(=O)(OCC)c1nc(/C=C/c2ccccc2)oc1NCc1ccc(OC)cc1	CYP2C19 inh 97.8, CYP2C9 inh 78.4
CCc1ccc(Nc2nnc(SCc3cc(=O)n4ccsc4n3)s2)cc1	none
Cc1ccccc1CS(=O)(=O)CCC(=O)N1CCN(c2ccc(N3CCOCC3)nn2)CC1	none
O=C(CSc1nc2cc(Cl)ccc2o1)NCCc1ccccc1	CYP2C19 inh 51, CYP2C9 inh 65
CC1CCN(CCCn2c(=S)[nH]c3ccccc3c2=O)CC1	none
CCSc1nnc(NC(=O)c2nc(-c3ccccc3)n(-c3ccccc3)n2)s1	CYP2C19 inh 54.9, CYP2C9 inh 92.3
CCOC(=O)COc1c(OC)cc(Cl)cc1C1NC(=O)NC(C)=C1C(C)=O (configuration not stated)	CYP2C19 inh 64.9, CYP2C9 inh 70.0
COc1ccc2c(c1)c(=O)oc1cc(OCC(=O)N3CCc4ccccc4C3)ccc12	CYP2C9 inh 61.4
O=C(NNC1=C(C(=O)C(F)(F)F)CCC1)c1ccccc1Cl	CYP2C9 inh 96
CCNc1nc(NC(C)(C)C)nc(N(C#N)CC)n1	none
Cn1c(Br)nc2c1c(=O)n(CC(O)COc1ccccc1)c(=O)n2C (configuration not stated)	CYP2C19 inh 86
O=C(CNC(=O)c1ccc([N+](=O)[O-])cc1)c1ccccc1	none
CN(C(=O)c1cccnc1)c1nc(-c2ccccc2)cs1	none
CC(C)c1cc(C(=O)Nc2cccc(C(F)(F)F)c2)no1	none
S=C(NCCSCc1ccc(Cl)cc1)Nc1ccccc1	CYP2C19 inh 51.3, CYP2C9 inh 52.1
